Measurements taken from PubChem BioAssay.
For some assays here: Results with a measured potency or affinity are listed apart. Activity calls are given as the source filed them. No rule for the calls is given here.

biological target: Plasmodium falciparum protein kinase 6 (PK6, PF3D7_1337100) (UniProt Q8IDW1); assay: PfPK6 kinase inhibitors, biochemical, TCAMS library (AID 1159586); details: recombinant PfPK6, Kinase-Glo ATP depletion luminescence
Sequence (Q8IDW1 1-305): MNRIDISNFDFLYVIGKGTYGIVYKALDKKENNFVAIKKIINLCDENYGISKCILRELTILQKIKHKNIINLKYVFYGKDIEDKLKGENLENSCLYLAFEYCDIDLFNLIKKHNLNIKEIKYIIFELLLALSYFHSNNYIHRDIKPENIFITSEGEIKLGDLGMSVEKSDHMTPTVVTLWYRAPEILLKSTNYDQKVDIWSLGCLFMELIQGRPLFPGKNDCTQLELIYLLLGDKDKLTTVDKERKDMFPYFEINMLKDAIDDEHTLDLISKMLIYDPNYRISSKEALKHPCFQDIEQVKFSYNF

outcome, inactive:
N#Cc1cccc(C(=O)Nc2cccc(-c3ccc(C(=O)Nc4cccnc4)cc3)c2)c1, Cc1ccc(Cl)cc1NC(=O)c1c(-c2ccccc2Cl)noc1C, COc1cc(C)c(C(O)CNC(C)CCc2ccccc2)cc1C (stereo not given), Cc1cc(N(C)C)nc(Nc2ccc(NS(=O)(=O)c3ccccc3)cc2)n1, c1ccc(-c2cccc(-c3ccccn3)n2)nc1, Cc1cc(NC2CCCC2)nc(Nc2ccccc2C)n1, CC1CCN(c2nc(C(=O)Nc3cccc4c3CCCC4)c(C(C)C)s2)CC1, Cc1cc(N[C@@H](CC(C)C)C(=O)NCCc2ccccc2)nc(NCCc2ccc(F)cc2)n1, CCCNC(=O)C1Cc2cc(OC)c(OC)cc2C2(N1)C(=O)N(Cc1cccc(OC)c1)c1ccccc12 (stereo not given), Cc1cc(NC(=O)CCCN2CCN(c3cccc(Cl)c3Cl)CC2)ccc1N1CCN(C(C)C)CC1, CN1C(C)(C)CC(NC(=O)c2ccc(-c3nc4ccc(Cl)cc4[nH]3)cc2)CC1(C)C, Cc1cccc(CNc2nc(C)cc(N[C@@H](CC(C)C)C(=O)NCCOc3ccccc3)n2)c1, COc1ccc(CCNC(=O)c2cc3c(=O)n4cccc(C)c4nc3n(C)c2=N)cc1, COc1ccc2nccc([C@@H](O)CN3CCC(NC(=O)C(c4ccsc4)N4CCN(c5ccccc5)CC4)CC3)c2c1 (stereo not given in full), CCOc1ccc(-n2nc3c(Cl)nnc(-c4ccccc4)c3c2-c2ccccc2)cc1, CCCNCc1ccc(-c2ccc(CN(CCOC)C(=O)c3ccco3)cc2)nc1, Cc1nc(N)nc(N)c1OCc1cccc2ccccc12, O=C(Nc1ccc(OC(F)(F)F)cc1)Nc1ccc([N+](=O)[O-])cc1, CC(C)(C)CCN1CCC(NC(=O)c2ccc(-c3cccc(C(F)(F)F)c3)s2)CC1, C=CCNC(CCCCC)c1ccc(OCCOc2ccc(C(CCCCC)NCC=C)cc2)cc1 (stereo not given), CC(C)(C)c1ccc(NC(=O)c2cccc(CN3CCCN(Cc4cccc(O)c4)CC3)c2)cc1, O=C(Nc1ccc(C(F)(F)F)cc1)c1ccc(S(=O)(=O)NC2CCCN(CC3CCCCC3)C2)cc1 (stereo not given), Cc1ccoc1C(=O)Nc1ccc(-c2cccc(-c3nc4c(C)cccc4[nH]3)c2)cc1, CS(=O)(=O)N(c1ccc(F)cc1)c1cc(C(=O)N[C@@H](Cc2ccccc2)[C@H](O)CNCc2cccc(C(F)(F)F)c2)cc(N2CCCC2=O)c1, Cc1[nH]nc2ccc(-c3cc(OC[C@@H](N)Cc4ccccc4)cnc3-c3ccc(OCc4cccc(F)c4)cc3)cc12, Cc1ccc2[nH]c(-c3ccc(/C=C/C(=O)NC4CCN(Cc5ccccc5)CC4)cc3)nc2c1C, CN1CCN(CCCNCc2cccc(-c3ccc(CNCCc4ccccc4)cc3)c2)CC1, O=C(Nc1ccc2oc(-c3ccc(Br)cc3)nc2c1)c1ccc([N+](=O)[O-])o1, N#Cc1ccc(-c2ccc(C(=O)NCCCCN3CCC(c4ccc5c(c4OCC(N)=O)CCCC5)CC3)nc2)cc1, CCN(CC)CCN1C(=O)c2oc3ccc(Cl)cc3c(=O)c2C1c1ccc(SC)cc1 (stereo not given), O=[N+]([O-])c1cccc(-c2nc(-c3ccc(Br)cc3)[nH]c2-c2ccc(Br)cc2)c1, COc1cccc(CN2CCC3(CC2)CN(C(=O)Nc2ccc(Cl)c(Cl)c2)C3)c1, COc1ccc(C(=O)O)cc1OCc1ccccc1, CNCCNC(=O)C1Cc2c([nH]c3c(C)cccc23)C(c2ccc(Cl)c(Cl)c2)N1 (stereo not given), Cc1cc2ncc(C(N)=O)c(Nc3ccc(N4CCOCC4)cc3)c2cc1S(C)(=O)=O, NC1=NC(=O)C(=Cc2cn(-c3ccccc3)nc2-c2cccc(S(=O)(=O)N3CCCC3)c2)S1, N#Cc1ccc(S(=O)(=O)N2C(c3cccc([N+](=O)[O-])c3)C(C(=O)c3ccccc3)N(C3CCCCC3)C2c2cccc([N+](=O)[O-])c2)cc1 (stereo not given), Nc1ncc(-c2ccccc2)cc1/C=C/c1cccnc1, O=C(/C=C/c1ccc(Cl)cc1)NCCCCCN1CCCN(C(=O)Nc2ccc(F)c(Cl)c2)CC1, Ic1cc(Nc2ncnc3ccsc23)ccc1OCc1ccccc1

biological target: Protein kinase 7 (PK7), Plasmodium falciparum 3D7 (PF3D7_0213400) (UniProt Q7YTF7); assay: inhibition of Plasmodium PK7 catalytic activity – biochemical, TCAMS antimalarial set, Kinase-Glo luminescence (AID 1159587); details: recombinant PfPK7, Kinase-Glo ATP depletion luminescence
Sequence (Q7YTF7 1-343): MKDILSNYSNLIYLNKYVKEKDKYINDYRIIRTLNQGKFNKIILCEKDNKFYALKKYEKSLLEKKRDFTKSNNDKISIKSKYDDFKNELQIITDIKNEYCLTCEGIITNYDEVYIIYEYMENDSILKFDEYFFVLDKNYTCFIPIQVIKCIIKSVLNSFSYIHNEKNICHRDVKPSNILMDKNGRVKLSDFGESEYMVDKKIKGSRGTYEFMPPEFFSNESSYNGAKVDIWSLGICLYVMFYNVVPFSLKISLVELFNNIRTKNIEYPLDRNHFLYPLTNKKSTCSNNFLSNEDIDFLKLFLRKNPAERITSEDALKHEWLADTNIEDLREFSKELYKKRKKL

outcome, inactive:
N#Cc1cccc(C(=O)Nc2cccc(-c3ccc(C(=O)Nc4cccnc4)cc3)c2)c1, Cc1ccc(Cl)cc1NC(=O)c1c(-c2ccccc2Cl)noc1C, COc1cc(C)c(C(O)CNC(C)CCc2ccccc2)cc1C (stereo not given), Cc1cc(N(C)C)nc(Nc2ccc(NS(=O)(=O)c3ccccc3)cc2)n1, c1ccc(-c2cccc(-c3ccccn3)n2)nc1, Cc1cc(NC2CCCC2)nc(Nc2ccccc2C)n1, CC1CCN(c2nc(C(=O)Nc3cccc4c3CCCC4)c(C(C)C)s2)CC1, Cc1cc(N[C@@H](CC(C)C)C(=O)NCCc2ccccc2)nc(NCCc2ccc(F)cc2)n1, CCCNC(=O)C1Cc2cc(OC)c(OC)cc2C2(N1)C(=O)N(Cc1cccc(OC)c1)c1ccccc12 (stereo not given), Cc1cc(NC(=O)CCCN2CCN(c3cccc(Cl)c3Cl)CC2)ccc1N1CCN(C(C)C)CC1, CN1C(C)(C)CC(NC(=O)c2ccc(-c3nc4ccc(Cl)cc4[nH]3)cc2)CC1(C)C, Cc1cccc(CNc2nc(C)cc(N[C@@H](CC(C)C)C(=O)NCCOc3ccccc3)n2)c1, COc1ccc(CCNC(=O)c2cc3c(=O)n4cccc(C)c4nc3n(C)c2=N)cc1, COc1ccc2nccc([C@@H](O)CN3CCC(NC(=O)C(c4ccsc4)N4CCN(c5ccccc5)CC4)CC3)c2c1 (stereo not given in full), CCOc1ccc(-n2nc3c(Cl)nnc(-c4ccccc4)c3c2-c2ccccc2)cc1, CCCNCc1ccc(-c2ccc(CN(CCOC)C(=O)c3ccco3)cc2)nc1, Cc1nc(N)nc(N)c1OCc1cccc2ccccc12, O=C(Nc1ccc(OC(F)(F)F)cc1)Nc1ccc([N+](=O)[O-])cc1, CC(C)(C)CCN1CCC(NC(=O)c2ccc(-c3cccc(C(F)(F)F)c3)s2)CC1, C=CCNC(CCCCC)c1ccc(OCCOc2ccc(C(CCCCC)NCC=C)cc2)cc1 (stereo not given), CC(C)(C)c1ccc(NC(=O)c2cccc(CN3CCCN(Cc4cccc(O)c4)CC3)c2)cc1, O=C(Nc1ccc(C(F)(F)F)cc1)c1ccc(S(=O)(=O)NC2CCCN(CC3CCCCC3)C2)cc1 (stereo not given), Cc1ccoc1C(=O)Nc1ccc(-c2cccc(-c3nc4c(C)cccc4[nH]3)c2)cc1, CS(=O)(=O)N(c1ccc(F)cc1)c1cc(C(=O)N[C@@H](Cc2ccccc2)[C@H](O)CNCc2cccc(C(F)(F)F)c2)cc(N2CCCC2=O)c1, Cc1[nH]nc2ccc(-c3cc(OC[C@@H](N)Cc4ccccc4)cnc3-c3ccc(OCc4cccc(F)c4)cc3)cc12, Cc1ccc2[nH]c(-c3ccc(/C=C/C(=O)NC4CCN(Cc5ccccc5)CC4)cc3)nc2c1C, CN1CCN(CCCNCc2cccc(-c3ccc(CNCCc4ccccc4)cc3)c2)CC1, O=C(Nc1ccc2oc(-c3ccc(Br)cc3)nc2c1)c1ccc([N+](=O)[O-])o1, N#Cc1ccc(-c2ccc(C(=O)NCCCCN3CCC(c4ccc5c(c4OCC(N)=O)CCCC5)CC3)nc2)cc1, CCN(CC)CCN1C(=O)c2oc3ccc(Cl)cc3c(=O)c2C1c1ccc(SC)cc1 (stereo not given), O=[N+]([O-])c1cccc(-c2nc(-c3ccc(Br)cc3)[nH]c2-c2ccc(Br)cc2)c1, COc1cccc(CN2CCC3(CC2)CN(C(=O)Nc2ccc(Cl)c(Cl)c2)C3)c1, COc1ccc(C(=O)O)cc1OCc1ccccc1, CNCCNC(=O)C1Cc2c([nH]c3c(C)cccc23)C(c2ccc(Cl)c(Cl)c2)N1 (stereo not given), Cc1cc2ncc(C(N)=O)c(Nc3ccc(N4CCOCC4)cc3)c2cc1S(C)(=O)=O, NC1=NC(=O)C(=Cc2cn(-c3ccccc3)nc2-c2cccc(S(=O)(=O)N3CCCC3)c2)S1, N#Cc1ccc(S(=O)(=O)N2C(c3cccc([N+](=O)[O-])c3)C(C(=O)c3ccccc3)N(C3CCCCC3)C2c2cccc([N+](=O)[O-])c2)cc1 (stereo not given), Nc1ncc(-c2ccccc2)cc1/C=C/c1cccnc1, O=C(/C=C/c1ccc(Cl)cc1)NCCCCCN1CCCN(C(=O)Nc2ccc(F)c(Cl)c2)CC1, Ic1cc(Nc2ncnc3ccsc23)ccc1OCc1ccccc1
